Laboratory results reported in PubChem BioAssay (Tox21).
Records with an inconclusive call do not appear. The source made the active and inactive calls. Unless noted, the call rests on the fitted dose curve; in most records, active means well fitted curve in the direction sought with a large enough effect in the repeat runs; inconclusive means weak or mixed curves; inactive means no such curve, though single readings can be large; an effect the other way counts as inactive or inconclusive.

Experiments:
[1] = qHTS assay to identify small molecule that activate the aryl hydrocarbon receptor (AhR) signaling pathway - cell viability counter screen (AID 743086);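 further: HepG2 liver cells carrying the AhR DRE luciferase reporter; series mostly up to about 70 µM; nearly all actives have a fitted effect of over 45% in size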
In short: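 Cytotoxicity counter screen: CellTiter-Fluor signal (30 min, 37 C) in 4000 HepG2 cells/well carrying the DRE-luciferase reporter, following 24 h compound exposure at 37 C.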

[2] = molecular target: Peroxisome proliferator-activated receptor gamma (Homo sapiens) (UniProt P37231); test: qHTS assay to identify small molecule agonists of the peroxisome proliferator-activated receptor gamma (PPARg) signaling pathway (AID 743094; active means well fitted activation curve with a large enough effect in the signal ratio in the repeat runs, not every such curve was filed as active; the % refers to the signal ratio)
In short: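 Stably transfected HEK293H cells (GeneBLAzer PPARg UAS-bla) were incubated with test substances for 17 h at 37C after a 5 h pre-incubation; beta-lactamase activity was then detected by FRET substrate fluorescence.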

[3] = molecular target: Peroxisome proliferator-activated receptor gamma (Homo sapiens) (UniProt P37231); test: qHTS assay to identify small molecule antagonists of the peroxisome proliferator-activated receptor gamma (PPARg) signaling pathway (AID 743191; calls by dose curve; further: series mostly up to about 63 µM; nearly all actives have a fitted effect of over 30% in size)
In short: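 Beta-lactamase reporter under UAS control in HEK293H PPARg-bla cells; compound treatment 17 h at 37C. Read-out: fluorescence intensity after 1 h room-temperature incubation with LiveBLAzer B/G FRET substrate.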

[4] = qHTS assay to identify small molecule antagonists of the peroxisome proliferator-activated receptor gamma (PPARg) signaling pathway - cell viability counter screen (AID 743194); further: nearly all actives have a fitted effect of over 55% in size
In short: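 Viability was measured as CellTiter-Glo luminescence in GeneBLAzer PPARg UAS-bla HEK293H cells. These cells had been exposed 17 h at 37 C to compounds together with rosiglitazone at 50 nM final, with the beta-lactamase readout taken in the same wells.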

[5] = qHTS assay for small molecule agonists of the antioxidant response element (ARE) signaling pathway (AID 743202; active means well fitted activation curve with a large enough effect in the signal ratio in the repeat runs, not every such curve was filed as active; the % refers to the signal ratio)
In short: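 Quantitative high-throughput format in HepG2 cells bearing an integrated ARE-beta-lactamase reporter. Compound exposure lasted 16 h at 37 C, and fluorescence was read 2 h after adding LiveBLAzer B/G substrate at room temperature.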

[6] = qHTS assay for small molecule agonists of the antioxidant response element (ARE) signaling pathway - cell viability counter screen (AID 743203; calls by dose curve; further: nearly all actives have a fitted effect of over 55% in size)
In short: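 Cells (ARE-bla HepG2, 2,000/well) receive DMSO-dissolved compounds after a 5 hrs rest. Plates incubate 16 hrs at 37C/5% CO2. CellTiter-Glo luminescence is then recorded after 30 min at room temperature.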

[7] = qHTS assay for small molecule activators of the heat shock response signaling pathway - cell viability counter screen (AID 743209); further: nearly all actives have a fitted effect of over 50% in size
In short: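 Quantitative HTS format, Tox21 10K library. HeLa cells carrying an HSE-driven beta-lactamase reporter were treated 5 h at 37 C, then assessed for viability by CellTiter-Glo luminescence.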

[8] = qHTS assay for small molecule activators of the heat shock response signaling pathway (AID 743210; active means well fitted activation curve with a large enough effect in the signal ratio in the repeat runs, with a control signal flat, not every such curve was filed as active; the % refers to the signal ratio;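 further: HeLa cells with beta-lactamase reporter driven by heat shock elements; series mostly up to about 63 µM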)
In short: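 HeLa HSE-bla cells, overnight plating; cpd in DMSO 5 h, 37 C; LiveBLAzer B/G FRET substrate 2.5 h RT; fluorescence intensity read.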

[9] = qHTS assay to identify small molecule agonists of the peroxisome proliferator-activated receptor delta (PPARd) signaling pathway - cell viability counter screen (AID 743211); further: nearly all actives have a fitted effect of over 55% in size
In short: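 Following 5 h plating at 37 C and 5% CO2, PPARd UAS-bla HEK293H cells took up test compounds for 17 h. Viability was quantified by luminescence 30 min after CellTiter-Glo addition at room temperature.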

[10] = molecular target: Peroxisome proliferator-activated receptor delta (Homo sapiens) (UniProt Q03181); test: qHTS assay to identify small molecule agonists of the peroxisome proliferator-activated receptor delta (PPARd) signaling pathway (AID 743212; calls by dose curve)
In short: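 HEK293H PPARd-bla cells; 5 h preincubation 37 C/5% CO2; compound (DMSO) 37 C; LiveBLAzer B/G FRET substrate 2 h RT; fluorescence intensity.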

[11] = qHTS assay to identify small molecule antagonists of the peroxisome proliferator-activated receptor delta (PPARd) signaling pathway - cell viability counter screen (AID 743213); further: nearly all actives have a fitted effect of over 50% in size
In short: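 Viability counter-screen, qHTS format: PPARd-bla HEK293H, L165041 300 nM final, 17 h compound exposure at 37 C, CellTiter-Glo luminescence after 30 min RT.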

[12] = molecular target: Peroxisome proliferator-activated receptor delta (Homo sapiens) (UniProt Q03181); test: qHTS assay to identify small molecule antagonists of the peroxisome proliferator-activated receptor delta (PPARd) signaling pathway (AID 743215; active means well fitted inhibition curve with a large enough effect in the signal ratio in the repeat runs, not every such curve was filed as active; the % refers to the signal ratio;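 further: cells stimulated with agonist L165041 at 300 nM final during compound exposure; series mostly up to about 62 µM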)
In short: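 Antagonist-mode beta-lactamase reporter screen: HEK293H cells with UAS-bla under PPARd control, stimulated by 300 nM L165041 (final) alongside test compound for 17 h at 37 C, then FRET fluorescence after 2 h substrate incubation.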

[13] = qHTS assay to identify small molecule agonists of the farnesoid-X-receptor (FXR) signaling pathway - cell viability counter screen (AID 743218); further: nearly all actives have a fitted effect of over 45% in size
In short: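 In GeneBLAzer FXR-UAS-bla HEK 293T cells, compounds act for 16 h at 37 C. Cell viability is then scored in the reporter wells by CellTiter-Glo, 30 min at RT, luminescence.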

[14] = qHTS assay to identify small molecule antagonists of the farnesoid-X-receptor (FXR) signaling pathway - cell viability counter screen (AID 743221; active means well fitted cell-killing curve with a large enough effect in the repeat runs, not every such curve was filed as active; further: nearly all actives have a fitted effect of over 50% in size)
In short: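 Compound effects on cell number were measured as CellTiter-Glo luminescence in HEK 293T cells expressing FXR-UAS-bla, after 16 h at 37 C with 50 uM CDCA (final).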

[15] = qHTS assay to identify small molecule agonists of the vitamin D receptor (VDR) signaling pathway - cell viability counter screen (AID 743224); further: series mostly up to about 63 µM; nearly all actives have a fitted effect of over 50% in size
In short: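 VDR-bla cell line, quantitative HTS format; 16 h compound incubation (37C, 5% CO2); ATP-based CellTiter-Glo luminescence measured in the reporter assay wells.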

[16] = qHTS assay to identify small molecule antagonists of the vitamin D receptor (VDR) signaling pathway - cell viability counter screen (AID 743225); further: nearly all actives have a fitted effect of over 50% in size
In short: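 In this counter screen, VDR-bla HEK 293T cells receive test compound plus 3 nM final calcitriol for 16 h at 37C. Room-temperature steps of 2 h with the beta-lactamase substrate, then 30 min with CellTiter-Glo, precede the luminescence read.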

[17] = molecular target: Vitamin D3 receptor (Homo sapiens) (UniProt P11473); test: qHTS assay to identify small molecule agonists of the vitamin D receptor (VDR) signaling pathway (AID 743222; calls by dose curve)
In short: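 Agonist activity measured in VDR-bla reporter cells. Exposure 16 h, 37C, 5% CO2; detection by B/G FRET substrate, 2 h RT.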

[18] = molecular target: Vitamin D3 receptor (Homo sapiens) (UniProt P11473); test: qHTS assay to identify small molecule antagonists of the vitamin D receptor (VDR) signaling pathway (AID 743223; active means well fitted inhibition curve with a large enough effect in the signal ratio in the repeat runs, not every such curve was filed as active; the % refers to the signal ratio)
In short: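 Beta-lactamase activity in VDR-bla cells is measured by FRET substrate fluorescence (2 h, room temperature) after cells spend 16 h at 37C with test compound and 3 nM final 1alpha,25-dihydroxyvitamin D3.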

[19] = molecular target: Bile acid receptor (Homo sapiens) (UniProt Q96RI1); test: qHTS assay to identify small molecule antagonists of the farnesoid-X-receptor (FXR) signaling pathway (AID 743217; active means well fitted inhibition curve with a large enough effect in the signal ratio in the repeat runs, not every such curve was filed as active; the % refers to the signal ratio)
In short: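 Beta-lactamase reporter under UAS control in HEK 293T cells; compound exposure 16 h at 37 °C in the presence of chenodeoxycholic acid (50 uM final); signal from B/G FRET substrate after 2 h at room temperature.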

[20] = molecular target: Bile acid receptor (Homo sapiens) (UniProt Q96RI1); test: qHTS assay to identify small molecule agonists of the farnesoid-X-receptor (FXR) signaling pathway (AID 743220; active means well fitted activation curve with a large enough effect in the signal ratio in the repeat runs, not every such curve was filed as active; the % refers to the signal ratio)
In short: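 Beta-lactamase reporter under UAS control in GeneBLAzer FXR HEK 293T cells (5000/well) measured with LiveBLAzer FRET substrate after 2 h at room temperature. Compound exposure lasted 16 h at 37C.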

Measured: Potency

Vitamin D3 receptor (Homo sapiens), sequence (P11473 whole entry, looked up): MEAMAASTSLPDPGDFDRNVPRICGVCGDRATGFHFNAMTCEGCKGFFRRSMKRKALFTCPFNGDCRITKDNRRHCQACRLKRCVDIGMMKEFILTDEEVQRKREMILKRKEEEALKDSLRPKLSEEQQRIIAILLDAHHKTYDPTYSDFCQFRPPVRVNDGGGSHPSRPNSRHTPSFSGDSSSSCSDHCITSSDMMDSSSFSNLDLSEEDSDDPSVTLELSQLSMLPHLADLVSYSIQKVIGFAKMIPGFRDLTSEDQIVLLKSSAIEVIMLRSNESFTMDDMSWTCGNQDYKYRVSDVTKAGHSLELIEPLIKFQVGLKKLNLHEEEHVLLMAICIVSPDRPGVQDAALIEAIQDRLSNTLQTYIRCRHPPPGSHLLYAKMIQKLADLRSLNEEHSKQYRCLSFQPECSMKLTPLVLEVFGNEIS
Peroxisome proliferator-activated receptor delta (Homo sapiens), sequence (Q03181 whole entry, looked up): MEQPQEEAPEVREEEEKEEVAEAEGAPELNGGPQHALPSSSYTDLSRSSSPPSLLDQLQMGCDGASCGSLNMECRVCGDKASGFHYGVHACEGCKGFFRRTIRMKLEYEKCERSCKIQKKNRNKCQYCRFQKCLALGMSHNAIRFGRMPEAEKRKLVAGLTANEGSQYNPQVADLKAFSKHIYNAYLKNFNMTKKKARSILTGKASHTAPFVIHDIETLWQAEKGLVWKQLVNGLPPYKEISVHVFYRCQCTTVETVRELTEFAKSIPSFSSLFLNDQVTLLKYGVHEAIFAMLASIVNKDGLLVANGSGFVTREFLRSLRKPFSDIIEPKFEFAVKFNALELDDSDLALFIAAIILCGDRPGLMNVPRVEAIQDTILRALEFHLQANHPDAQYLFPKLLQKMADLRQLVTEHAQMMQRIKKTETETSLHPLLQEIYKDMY
Peroxisome proliferator-activated receptor gamma (Homo sapiens), sequence (P37231 whole entry, looked up): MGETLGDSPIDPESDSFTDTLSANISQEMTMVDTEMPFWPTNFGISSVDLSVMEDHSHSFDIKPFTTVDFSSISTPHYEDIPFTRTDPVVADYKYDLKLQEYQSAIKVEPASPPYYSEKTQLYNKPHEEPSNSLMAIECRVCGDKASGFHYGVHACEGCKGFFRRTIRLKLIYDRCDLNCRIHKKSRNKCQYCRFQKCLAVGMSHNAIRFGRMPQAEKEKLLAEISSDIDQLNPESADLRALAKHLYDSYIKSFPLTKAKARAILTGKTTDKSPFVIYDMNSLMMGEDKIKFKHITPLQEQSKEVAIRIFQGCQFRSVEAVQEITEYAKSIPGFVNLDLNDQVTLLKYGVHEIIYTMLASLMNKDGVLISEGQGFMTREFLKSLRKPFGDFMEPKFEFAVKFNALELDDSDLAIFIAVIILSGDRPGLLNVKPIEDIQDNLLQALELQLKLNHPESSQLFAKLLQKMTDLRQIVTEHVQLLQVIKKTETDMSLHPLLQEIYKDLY
Bile acid receptor (Homo sapiens), sequence (Q96RI1 whole entry, looked up): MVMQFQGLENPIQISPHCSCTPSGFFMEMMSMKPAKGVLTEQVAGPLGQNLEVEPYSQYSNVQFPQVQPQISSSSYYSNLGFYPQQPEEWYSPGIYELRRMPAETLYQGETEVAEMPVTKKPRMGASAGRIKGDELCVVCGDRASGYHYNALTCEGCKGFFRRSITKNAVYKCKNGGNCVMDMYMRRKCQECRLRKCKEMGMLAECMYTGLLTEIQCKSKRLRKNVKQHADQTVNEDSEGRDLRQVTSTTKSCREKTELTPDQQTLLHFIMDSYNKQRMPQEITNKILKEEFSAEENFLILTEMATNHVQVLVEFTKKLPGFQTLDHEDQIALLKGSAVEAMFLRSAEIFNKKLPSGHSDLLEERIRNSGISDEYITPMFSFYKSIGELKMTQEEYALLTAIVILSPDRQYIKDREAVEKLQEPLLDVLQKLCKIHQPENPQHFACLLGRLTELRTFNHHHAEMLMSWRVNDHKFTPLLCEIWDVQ

OC1CCCCCCCCCCC1
inactive: [1] | [2] | [3] | [4] | [5] | [6] | [7] | [8] | [9] | [10] | [11] | [12] | [13] | [14] | [15] | [16]

CC(C(=O)O)c1cccc(C(=O)c2ccccc2)c1 (stereo unspecified)
inactive: [1] | [2] | [3] | [4] | [5] | [6] | [7] | [8] | [10] | [11] | [12] | [13] | [14] | [15] | [16]

Cc1[nH]c(=O)c(C#N)cc1-c1ccncc1
inactive: [1] | [2] | [3] | [4] | [5] | [6] | [7] | [8] | [9] | [10] | [11] | [12] | [13] | [14] | [15] | [16]

Cc1cccc(C(=O)O)c1
inactive: [1] | [2] | [3] | [4] | [5] | [6] | [7] | [8] | [10] | [11] | [12] | [13] | [14] | [17] | [18] | [15] | [16]

C=CC(C)(CCC=C(C)C)OC(C)=O (stereo unspecified)
inactive: [1] | [2] | [3] | [4] | [5] | [6] | [7] | [8] | [10] | [11] | [12] | [19] | [13] | [20] | [14] | [17] | [18] | [15] | [16]

CCCCC(CC)COP(=O)(OCC(CC)CCCC)OCC(CC)CCCC (stereo unspecified)
inactive: [1] | [2] | [3] | [4] | [5] | [6] | [7] | [8] | [9] | [10] | [11] | [12] | [19] | [13] | [20] | [14] | [17] | [18] | [15] | [16]

c1ccc(Nc2ccccc2)cc1
inactive: [1] | [2] | [3] | [4] | [5] | [6] | [7] | [8] | [9] | [10] | [11] | [12] | [13] | [14] | [17] | [18] | [15] | [16]
